Test results: PubChem BioAssay AID602256 (National Center for Advancing Translational Sciences (NCATS), 2012)
Records with an inconclusive call do not appear. Unmarked numbers belong to inactive results. Active and inactive are the calls of the source. Calls come from the whole dose curve; as a rule, active = well fitted curve in the direction sought with a large enough effect; inconclusive = small, poorly fitted or top-dose-only effect, or another doubt; inactive = no such curve, though single readings can be large or run the other way.

biological target: Relaxin receptor 1 (Homo sapiens) (UniProt Q9HBX9); assay: qHTS Assay for Agonists of the Relaxin Receptor RXFP1: RXFP1 SAR; settings: HEK293T-RXFP1 cAMP TR-FRET, 30 min; efficacy: hits give high values
Sequence (Q9HBX9 whole entry, looked up): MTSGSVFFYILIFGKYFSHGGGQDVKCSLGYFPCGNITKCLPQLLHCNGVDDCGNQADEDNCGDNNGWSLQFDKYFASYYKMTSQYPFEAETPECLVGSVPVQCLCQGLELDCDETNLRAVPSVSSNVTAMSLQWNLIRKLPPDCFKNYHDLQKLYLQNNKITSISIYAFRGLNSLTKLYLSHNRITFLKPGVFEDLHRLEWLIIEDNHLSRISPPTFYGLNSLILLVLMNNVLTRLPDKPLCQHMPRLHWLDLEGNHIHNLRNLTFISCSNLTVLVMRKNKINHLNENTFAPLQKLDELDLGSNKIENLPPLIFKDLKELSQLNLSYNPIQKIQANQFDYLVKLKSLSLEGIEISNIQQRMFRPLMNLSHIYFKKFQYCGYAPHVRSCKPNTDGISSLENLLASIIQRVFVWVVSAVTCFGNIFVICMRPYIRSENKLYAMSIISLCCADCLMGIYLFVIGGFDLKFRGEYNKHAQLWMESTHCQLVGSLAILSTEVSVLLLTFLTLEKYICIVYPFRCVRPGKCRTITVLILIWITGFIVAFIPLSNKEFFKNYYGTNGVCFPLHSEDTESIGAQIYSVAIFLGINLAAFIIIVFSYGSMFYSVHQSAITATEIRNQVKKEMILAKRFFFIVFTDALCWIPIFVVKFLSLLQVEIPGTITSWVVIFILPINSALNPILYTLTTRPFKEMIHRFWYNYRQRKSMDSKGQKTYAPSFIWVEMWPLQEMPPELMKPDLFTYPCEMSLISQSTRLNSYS
Source text: The relaxin hormone is involved in the variety of biological functions in normal tissues and diseases. The role of relaxin is well-established in female reproduction and parturition, mammary gland and endometrial development, maintenance of myometrial quiescence during pregnancy. Relaxin signaling through its G protein-coupled receptor (GPCR) RXFP1 results in ECM remodeling through regulation of collagen deposition, cell invasiveness, proliferation and overall tissue homeostasis. […] Recombinant human relaxin (rhRlx) is currently being tested in clinical trials as a protective agent in congestive heart failure, in treating severe preeclampsia, and as an anti-fibrotic agent in systemic sclerosis. Upon relaxin binding RXFP1 activation leads to the activation of adenylate cyclase (AC) via Gs. cAMP will activate PKA, which phosphorylates many signaling proteins. Thus, detection of cAMP increase is an easy and reliable indication of relaxin receptor activation. To screen for agonists of the relaxin receptor, a HEK293T cell line stably transfected with RXFP1 was used. RXFP1 activation was assayed by changes in cAMP levels as detected with a time-resolved fluorescence energy transfer (TR-FRET) cAMP detection kit. NIH Chemical Genomics Center [NCGC] NIH Molecular Libraries Probe Production Centers Network [MLPCN] MLPCN Grant: R03 MH085705-01A1 Assay Submitter (PI): Alexander Agoulnik
This is a cell-based assay for cAMP second messenger response to screen for agonists of the RXFP1 receptor. The assay was conducted in the presence of a PDE4 inhibitor (Ro 20174). The cells were lysed and the cAMP levels were measured with a TR-FRET cAMP kit. Presence of cAMP in the cell lysate disrupts binding between the cryptate-labeled anti-cAMP and d2-labeled cAMP pair, leading to a decrease in the TR-FRET signal. Data were normalized to the controls for basal activity (buffer only) and 100% activity (29 nM porcine relaxin). The EC50 values were determined from concentration-response data modeled with the standard Hill equation 1536-well assay protocol for the HEK293 RXFP1 cAMP assay: (1) Add 3 ul HEK293 RXFP1 cell culture. 2000 cells/well in DMEM/F12, 10% FBS, 1x Pen/Strep (dispensed offline with MultiDrop Combi). (2) Incubate 16-24 hr at 37C, 5% CO2. (3) Add 1 ul 400uM Ro20174 in DPBS, 0.05% BSA, 0.005% Tween 20. (3) Add 23 nl compounds in DMSO solution. Final concentration was 0.5 - 58 uM. (4) Incubate 30 min at 37C, 5% CO2. (5) Add 1 ul cAMP-d2 in lysis buffer (HTRF cAMP HiRange kit, CisBio). (6) Add 1 ul anti-cAMP antibody-cryptate in lysis buffer (HTRF cAMP HiRange kit, CisBio). (7) Incubate 30 min at room temperature. (6) Detect the assay plate in a ViewLux plate reader (PerkinElmer) with Ex=320 nm, Em1=615 nm and Em2=665 nm. Keywords: relaxin, RXFP1, RXFP2, G-protein coupled receptor, cAMP, agonist, high throughput screening, MLSMR, MLSCN, NIH Roadmap, qHTS and NCGC

With `O=C(Nc1ccccc1C(=O)Nc1cccc(C(F)(F)F)c1)c1ccccc1` as the compound, how does the Potency read?
Its Potency is 1330 nM (active).

For `CCOc1ccccc1-c1nc2c(C(=O)Nc3cccc(S(=O)(=O)C(F)(F)F)c3)cccc2[nH]1`, which efficacy is on record?
The efficacy was 4.9%.

How did the Potency turn out when `CSc1cccc(NC(=O)c2ccccc2NC(=O)C2CCCCC2)c1` was run?
Its Potency is 5290 nM (active).

How did the Potency turn out when `CCOc1ccccc1C(=O)Nc1ccncc1C(=O)Nc1cccc(S(=O)(=O)C(F)(F)F)c1` was run?
The Potency was 747 nM (active).

With `O=C(NCc1cccc(C(F)(F)F)c1)c1ccccc1NC(=O)C1CCCCC1` as the compound, how does the efficacy read?
The efficacy was 4.71%.

Which Potency does the source give for `COCCOc1ccccc1C(=O)Nc1ccccc1C(=O)Nc1cccc(C(F)(F)F)c1` here?
The Potency was 747 nM (active).

With `CCOc1ccccc1C(=O)Nc1ccccc1CNc1cccc(S(=O)(=O)C(F)(F)F)c1` as the compound, how does the Potency read?
The Potency was 2650 nM (active).

Which Potency does the source give for `COc1cccc(OC)c1C(=O)Nc1ccccc1C(=O)Nc1cccc(C(F)(F)F)c1` here?
The Potency was 7470 nM (active).

`O=C(Nc1cccc(Br)c1)c1ccccc1NC(=O)C1CCCCC1` was tested. Which Potency did it give?
Its Potency is 2650 nM (active).

`CCC(CC)C(=O)Nc1ccccc1C(=O)Nc1cccc(C(F)(F)F)c1` was tested. Which Potency did it give?
Its Potency is 5290 nM (active).

With `COc1cccc(C(=O)Nc2ccccc2C(=O)Nc2cccc(C(F)(F)F)c2)c1` as the compound, how does the Potency read?
The Potency was 1880 nM (active).

With `O=C(NCc1ccco1)c1ccccc1NC(=O)c1ccccc1NC(=O)C1CCCCC1` as the compound, how does the Potency read?
The Potency was 9400 nM (active).

Which Potency does the source give for `CCOc1ccccc1C(=O)Nc1ncccc1C(=O)Nc1cccc(S(=O)(=O)C(F)(F)F)c1` here?
The Potency was 1670 nM (active).

Which Potency does the source give for `O=C(Cc1ccccc1)Nc1ccccc1C(=O)Nc1cccc(C(F)(F)F)c1` here?
Its Potency is 8380 nM (active).

With `COc1ccccc1C(=O)Nc1cccc(C(=O)Nc2cccc(C(F)(F)F)c2)c1` as the compound, how does the efficacy read?
The efficacy was 1.37%.

Which Potency does the source give for `O=C(Nc1cccc(C(F)(F)F)c1)c1ccccc1NC(=O)C1CC1` here?
The Potency was 8380 nM (active).

`COc1ccccc1C(=O)N(C)c1ccccc1C(=O)Nc1cccc(C(F)(F)F)c1` was tested. Which efficacy did it give?
Its efficacy is -2.4%.

For `CC(C)Oc1ccccc1C(=O)Nc1ccccc1C(=O)Nc1cccc(C(F)(F)F)c1`, which Potency is on record?
Its Potency is 471 nM (active).

For `O=C(Nc1cccc(C(F)(F)F)c1)c1ccccc1NC(=O)C1CCCCC1`, which Potency is on record?
The Potency was 1880 nM (active).

With `COc1ccccc1C(=O)Nc1ccccc1C(=O)Nc1cccc(C(F)(F)F)c1` as the compound, how does the Potency read?
Its Potency is 334 nM (active).

How did the efficacy turn out when `O=C(Nc1cccc(-c2cccc(C(F)(F)F)c2)c1)c1ccccc1NC(=O)C1CCCCC1` was run?
The efficacy was 15%.

How did the Potency turn out when `O=C(Nc1cccc(S(=O)(=O)C(F)(F)F)c1)c1ccccc1NC(=O)C1CCCCC1` was run?
The Potency was 1060 nM (active).

Which Potency does the source give for `O=C(Nc1cccc(C(F)(F)F)c1)c1ccccc1NC(=O)c1ccccc1OC(F)(F)F` here?
The Potency was 1180 nM (active).

For `CCOc1ccccc1C(=O)NCCC(=O)Nc1cccc(S(=O)(=O)C(F)(F)F)c1`, which Potency is on record?
The Potency was 4710 nM (active).

For `CCCOc1ccccc1C(=O)Nc1ccccc1C(=O)Nc1cccc(S(=O)(=O)C(F)(F)F)c1`, which Potency is on record?
The Potency was 52.9 nM (active).

How did the Potency turn out when `CCSc1ccccc1C(=O)Nc1ccccc1C(=O)Nc1cccc(S(=O)(=O)C(F)(F)F)c1` was run?
Its Potency is 529 nM (active).

`O=C(Nc1cccc(Cl)c1)c1ccccc1NC(=O)C1CCCCC1` was tested. Which Potency did it give?
Its Potency is 3340 nM (active).

Which Potency does the source give for `O=C(Nc1cccc(S(=O)(=O)C(F)(F)F)c1)c1ccccc1NC(=O)c1ccccc1OCC(F)(F)F` here?
Its Potency is 66.6 nM (active).

For `CCOc1ccccc1C(=O)Nc1sccc1C(=O)Nc1cccc(S(=O)(=O)C(F)(F)F)c1`, which Potency is on record?
Its Potency is 2360 nM (active).

With `COc1ccccc1C(=O)Nc1ccc(C(=O)Nc2cccc(C(F)(F)F)c2)cc1` as the compound, how does the efficacy read?
Its efficacy is -2.02%.

How did the efficacy turn out when `COc1ccccc1-c1ccccc1C(=O)Nc1cccc(C(F)(F)F)c1` was run?
Its efficacy is -3.31%.

Which Potency does the source give for `O=C(Nc1cccc(C(F)(F)F)c1)c1ccccc1NC(=O)C1CCC1` here?
The Potency was 2970 nM (active).

Which efficacy does the source give for `COc1ccccc1C(=O)N(C)c1ccccc1C(=O)N(C)c1cccc(C(F)(F)F)c1` here?
Its efficacy is 0.957%.

For `O=C(Nc1ccccc1C(=O)Nc1cccc(C(F)(F)F)c1)c1ccccc1Cl`, which Potency is on record?
The Potency was 3740 nM (active).

`CCCCOc1ccccc1C(=O)Nc1ccccc1C(=O)Nc1cccc(S(=O)(=O)C(F)(F)F)c1` was tested. Which Potency did it give?
Its Potency is 47.1 nM (active).

`COc1ccccc1C(=O)Nc1ccccc1C(=O)Nc1cccc(S(=O)(=O)C(F)(F)F)c1` was tested. Which Potency did it give?
The Potency was 188 nM (active).

With `O=C(Nc1ccccc1C(=O)Nc1cccc(C(F)(F)F)c1)c1cccnc1` as the compound, how does the Potency read?
The Potency was 5930 nM (active).

How did the Potency turn out when `CCCCC(=O)Nc1ccccc1C(=O)Nc1cccc(C(F)(F)F)c1` was run?
The Potency was 5290 nM (active).

For `COc1ccc(C(=O)Nc2ccccc2C(=O)Nc2cccc(C(F)(F)F)c2)cc1`, which Potency is on record?
Its Potency is 9400 nM (active).

`O=C(Nc1cccc(C(F)(F)F)c1)c1ccccc1NC(=O)C1CCCC1` was tested. Which Potency did it give?
Its Potency is 2360 nM (active).
